Assay results as given in PubChem BioAssay (NCI).
The panel holds about 83,000 compounds, 20% with a hit somewhere; the sample as a whole holds those more often.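 A percent growth of 40 corresponds to 60% growth inhibition; 0 means no net growth; -100 means all cells died. Active threshold: below 10.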 A number with no mark means an inactive call. Active and inactive are the calls of the source.

Assays:
Assay in all cases: NCI-60 one-dose screen, 48 h (100 = growth as untreated, 0 = no growth, -100 = all killed)
Settings in all cases: 10 µM unless noted
HT29 colon = test system: HT29 colon
SNB-75 CNS = test system: SNB-75 CNS
SNB-19 CNS = test system: SNB-19 CNS
U251 CNS = test system: U251 CNS
PC-3 prostate = test system: PC-3 prostate
SK-MEL-5 melanoma = test system: SK-MEL-5 melanoma
LOX IMVI melanoma = test system: LOX IMVI melanoma
SK-MEL-28 melanoma = test system: SK-MEL-28 melanoma
SK-MEL-2 melanoma = test system: SK-MEL-2 melanoma
UACC-62 melanoma = test system: UACC-62 melanoma

Row | Structure (SMILES) | growth (HT29 colon) | growth (SNB-75 CNS) | growth (SNB-19 CNS) | growth (U251 CNS) | growth (PC-3 prostate) | growth (SK-MEL-5 melanoma) | growth (LOX IMVI melanoma) | growth (SK-MEL-28 melanoma) | growth (SK-MEL-2 melanoma) | growth (UACC-62 melanoma)
1 | CO[C@H]1/C=C/O[C@@]2(C)Oc3c(C)c(O)c4c(O)c(c(/C=N/N5CCN(C)CC5)c(O)c4c3C2=O)NC(=O)/C(C)=C\C=C\C(C)[C@H](O)[C@@H](C)[C@@H](O)[C@@H](C)[C@@H](OC(C)=O)[C@@H]1C (stereo partly drawn) | 107% | 88.7% | 101% | 96.9% | 94% | 90.6% | 93.8% | 101% | 113% | 
2 | CN(CCOc1ccc(CC2SC(=O)NC2=O)cc1)c1ccccn1 (stereo not drawn) | 117% | 96.3% | 105% | 90.7% | 105% |  | 92.8% | 111% | 117% | 93.1%
3 | COc1cc2cn3c4ccc(O)cc4nc(N)c3c2cc1OC | 24.3% | 2.21% (active) | 20.5% | 4.61% (active) | 35.8% | -54.9% (active) | -40.5% (active) | 39% | 21.2% | 
4 | Cc1cc(C(C)(C)C)cc(C)c1CC1=NCCN1 | 105% | 97% | 106% | 106% | 91% | 96.7% | 95% | 116% | 113% | 
5 | CCOC(Cc1c(N)[nH]c(=S)[nH]c1=O)OCC | 99.2% | 96.7% | 106% | 103% | 95.3% |  | 95.3% | 102% | 124% | 104%
6 | CC[C@H](C)C(=O)O[C@H]1C[C@@H](C)C=C2C=C[C@H](C)[C@H](CC[C@@H]3C[C@@H](O)CC(=O)O3)[C@H]21 | 95.4% | 58.3% | 64.9% | 25.2% | 33.9% |  | 25.1% | 90.6% | 36.8% | 23.7%
7 | Fc1ccc([C@@H]2CCNC[C@H]2COc2ccc3c(c2)OCO3)cc1 | 14.9% | 57.6% | 80.2% | 70.3% | 53.6% |  | 42.9% | 94.4% | 83.8% | 57.5%
8 | COc1cc(/C=C2\COc3ccc(O)cc3C2=O)cc(OC)c1 | 12% | 87% | 50.5% | 30.1% | 53.8% |  | -65.5% (active) | 94.4% | 101% | 62.6%
9 | Clc1cc(Cl)c(OCC#CI)cc1Cl | 10.4% | 87.6% | 108% | 78.9% | 75.6% |  | -56% (active) | 17.2% | 75.8% | 62.8%
10 | CCOc1cc(C(C)(C)C)ccc1C1=N[C@H](c2ccc(Cl)cc2)[C@H](c2ccc(Cl)cc2)N1C(=O)N1CCN(CC#Cc2cccc3c2CN([C@@H]2CCC(=O)NC2=O)C3=O)CC1 | 12.6% | 23% | 45% | 65.8% | 0.359% (active) |  | 31.8% | 53.4% | 44.9% | 24.3%
11 | CO[C@H]1CC(O[C@@H]2/C(C)=C/C[C@@H]3C[C@@H](C[C@]4(CC[C@H](C)[C@@H](C5CCCCC5)O4)O3)OC(=O)[C@@H]3C=C(C)/C(=N/O)[C@H]4OC/C(=C\C=C\[C@@H]2C)[C@]43O)O[C@@H](C)C1O (stereo partly drawn) | -70.9% (active) | -90.4% (active) | -96.6% (active) | -87.6% (active) | -80.4% (active) |  | -92.9% (active) | -87.3% (active) | -71.8% (active) | -93.4% (active)
12 | CCCCCCCCSc1ncnc2c1ncn2CO | 91% | 75.1% | 94.7% | 74.7% | 75.6% |  | 80.1% | 101% | 95.8% | 92.8%
13 | CCCCN(CCCC)CCCOC(=O)c1ccc(N)cc1 | 31.4% | 39.1% | 88.7% | 58.5% | 97.1% |  | 64.2% | 57.5% | 85.1% | 92.3%
14 | CCC[C@H](N[C@@H](C)C(=O)N1[C@H](C(=O)O)C[C@@H]2CCCC[C@@H]21)C(=O)OCC | 100% | 112% | 104% | 93.6% | 91.8% |  | 89.8% | 123% | 112% | 104%
15 | O=C1/C(=N/O)CCc2ccccc21 | 101% | 82.2% | 100% | 103% | 59.8% |  | 76.5% | 121% | 113% | 87.6%
16 | Cn1[nH]cc(/C=N/C(N)=O)c1=O | 115% | 106% | 106% | 103% | 108% |  | 96.1% | 115% | 109% | 105%
17 | O=c1[nH]c(=O)n(C2CC(O)C(CO)O2)cc1C(F)(F)F (stereo not drawn) | 68.7% | 57.6% | 55.6% | 42% | 74.8% |  | 18.3% | 75.2% | -17.8% (active) | 29.6%
18 | CCOc1cccc(C2CC(=O)Nc3cc4c(cc32)OCO4)c1 (stereo not drawn) | 89.1% | 104% | 100% | 85.1% | 81.7% |  | 93.8% | 99.9% | 83.1% | 90.9%
19 | CCCCc1nc(Cl)c(CO)n1Cc1ccc(-c2ccccc2-c2nn[nH]n2)cc1 | 108% | 101% | 110% | 97.9% | 93.2% |  | 100% | 114% | 125% | 102%
20 | Cc1c(N(C)CS(=O)(=O)O)c(=O)n(-c2ccccc2)n1C | 97.7% | 111% | 101% | 100% | 94.8% |  | 104% | 108% | 106% | 96.9%
21 | COc1cc(/C=C2\COc3ccc(O)c(O)c3C2=O)cc(OC)c1 | 3.57% (active) | 26.5% | 11.2% | -19.3% (active) | -3.29% (active) |  | -66.2% (active) | 14.1% | 86.5% | -86.3% (active)
22 | Cn1c(=O)c2nc(SCc3ccccc3)n(C)c2n(C)c1=O | 113% | 104% | 89.4% | 101% | 102% |  | 99.1% | 119% | 101% | 109%
23 | COc1ccc(/C=C2\COc3ccc(O)c(O)c3C2=O)cc1OC | 8.1% (active) | 42.1% | 22.4% | 5.85% (active) | 11.7% |  | -68% (active) | 57.2% | 76% | -29.4% (active)
24 | N=c1ccn2c(n1)O[C@@H]1[C@@H](O)[C@H](CO)O[C@@H]12 | 54.2% | 82.8% | 64.8% | 52.2% | 57.9% |  | 67.9% | 69.9% | 82.7% | 81.2%
25 | OCCOc1c(Cl)cc(Cl)cc1Cl | 110% | 62.2% | 94.2% | 103% | 101% |  | 100% | 96.8% | 126% | 94.6%
26 | CCN1C2=C(SC(=S)C1=C1SC(C(=O)OC)=C(C(=O)OC)S1)SC(=Nc1ccc(OC)cc1)C2=O | -6.07% (active) | -16.1% (active) | 4.72% (active) | -32.5% (active) | 2.92% (active) |  | -72.1% (active) | -55% (active) | -5.85% (active) | -76.8% (active)
27 | Cc1nn(-c2ccc(Cl)cc2)c2nc3c(nc12)C(=O)c1ccccc1-3 | 65.1% | 95.5% | 87.2% | 47% | 54.9% |  | 51.2% | 28.4% | 79.7% | 55.2%
